# Measurements as given in ChEMBL document CHEMBL4296182, “CO-ADD screening of NIH NCI Diversity Set V”.
# For part of these data: Results with a measured potency or affinity are listed apart.
# Experiments:
# [1] = test system: Staphylococcus aureus; experiment: Antibacterial activity against Staphylococcus aureus MRSA ATCC 43300 (CO-ADD:GP_020); MIC in CAMBH media using NBS plates, by Resazurin F(560/590); assay type: functional; conditions: Concentration 20 uM, ASSAY_TEST Inhibition of Bacterial Growth, detection method Resazurin, Fluorescence (ex560/em590), MEDIA CAMHB, plate type 384well, CORNING #3640, time 18 hr
# [2] = test system: Acinetobacter baumannii; experiment: Antibacterial activity against Acinetobacter baumannii ATCC 19606 (CO-ADD:GN_034); MIC in CAMBH media using NBS plates, by Resazurin F(560/590); assay type: functional; conditions: Concentration 20 uM, ASSAY_TEST Inhibition of Bacterial Growth, detection method Resazurin, Fluorescence (ex560/em590), MEDIA CAMHB, plate type 384well, CORNING #3640, time 18 hr
# [3] = test system: Escherichia coli; experiment: Antibacterial activity against Escherichia coli ATCC 25922 (CO-ADD:GN_001); MIC in CAMBH media using NBS plates, by Resazurin F(560/590); assay type: functional; conditions: Concentration 20 uM, ASSAY_TEST Inhibition of Bacterial Growth, detection method Resazurin, Fluorescence (ex560/em590), MEDIA CAMHB, plate type 384well, CORNING #3640, time 18 hr
# [4] = test system: Klebsiella pneumoniae; conditions: Concentration 20 uM; ASSAY_TEST Inhibition of Bacterial Growth; detection method Absorption (OD600); MEDIA CAMHB; plate type 384well; NBS; CORNING #3640; time 18 hr
# [5] = test system: Candida albicans; conditions: 20 µM
# [6] = test system: Cryptococcus neoformans; conditions: Concentration 20 uM; ASSAY_TEST Inhibition of Fungal Growth; detection method Resazurin; Absorption (OD600-OD570); plate type 384well; NBS; CORNING #3640
Structure (SMILES),Inhibition [1] [%],Inhibition [2] [%],Inhibition [3] [%],Inhibition [4] [%],Inhibition [5] [%],Inhibition [6] [%]
CCCOc1ccc(-c2nc(-c3ccc([N+](=O)[O-])cc3)cs2)cc1,9.47,16.16,3.67,10.79,5.94,-3.16
Oc1nc(S)ncc1Oc1ccc(Cl)cc1Cl,8.02,11.12,2.19,10.84,6.27,-6.95
COc1cc(/N=N/c2ccccc2C(=O)O)ccc1O,46.16,-0.55,0.38,12.27,-1.22,3.74
Cc1ccc(Nc2ccc(N)cc2S(=O)(=O)O)cc1,11.37,8.99,-1.31,9.09,3.65,-9.37
Nc1cc(-c2ccccc2)ccc1O,13.15,-7.9,6.67,17.45,4.12,-0.33
CN(C)c1ccc(/C=C2/C=C(c3ccc4c(c3)CCCC4)OC2=O)cc1,19.91,-7.24,16.55,6.65,4.35,1.53
C=CCNC(=S)N1CCN(c2ccccc2Cl)CC1,6.69,9.34,-14.86,17.35,32.7,-0.57
Brc1csc2ncccc12,8.68,14.4,-1.37,10.17,7.21,-5.07
Clc1ccccc1-c1nc2ccccc2[nH]1,11.4,-8.21,9.05,12.13,4.17,-6.44
O=C(Nc1nnc(C(F)(F)F)s1)c1c(F)cccc1F,18.6,12.37,3.33,14.22,14.6,22.23
CCOC(=O)c1cc2c(OC)c(OC)ccc2c2ncc(C#N)c(O)c12,2.33,4.98,-22.93,0.73,5.12,44.69
Clc1ccccc1/C=C/c1ccnc2ccccc12,12.2,3.17,1.57,12.59,30.4,-3.47
CC1(C)CCSC(/C=C/c2ccccc2)=N1,5.78,13.91,-1.41,18.54,1.26,-4.58
Cc1ccc(/N=N/c2c(N)nn(-c3ccccc3)c2N)cc1,4.28,-1.05,11.08,11.62,9.14,-17.06
O=c1nc(Oc2ccccc2)nc2ncccn12,18.68,13.4,27.8,4.93,7.13,-13.98
CC(C)(CO)N1CCN(C(S)=Nc2ccccc2)CC1,-0.05,2.01,-1.36,29.13,8.13,-5.08
O=C(Nc1nc2ccccc2s1)Nc1ccc([N+](=O)[O-])cc1Cl,3.4,12.6,-5.05,8.17,4.63,-2.66
c1ccc(-c2cc3ccccc3[nH]2)cc1 [2-PHENYL-1H-INDOLE],0.91,-19.68,16.97,15.65,3.85,-3.77
O=C(Nc1ccc(F)cc1)OCCOc1ccc([N+](=O)[O-])cc1,6.26,5.22,-7.06,8.41,4.71,-9.23

Structure (SMILES),Inhibition [1] [%],Inhibition [2] [%],Inhibition [3] [%],Inhibition [4] [%],Inhibition [5] [%],Inhibition [6] [%]
Cc1ccc(C)c(-n2c(-c3ccc(Br)cc3)cs/c2=N\C(=O)c2ccccc2F)c1,15.56,-6.11,6.4,8.65,4.24,-4.37
C(=C\c1ccccn1)/c1ccccn1,-7.74,-5.17,-19.26,9.47,4.3,26.47
C[C@H](CCC(=O)O)[C@H]1CC[C@@]2(C)[C@@H]3C(=O)C[C@H]4C(C)(C)[C@@H](O)CC[C@]4(C)[C@H]3C(=O)C[C@]12C,2.14,-2.92,-3.17,11.41,-2.24,-2.42
CCOc1ccc(Nc2c3ccccc3nc3ccccc23)cc1,-9,-1.21,-17.49,0.35,-0.79,-2.93
Cc1cccnc1N=C(S)Nc1ncccc1C,10.58,20.87,9.06,23.76,3.55,-10.6
COc1ccc2c(c1)c1ccc3c(c1n2C)C(=O)C=CC3=O,-28.89,3.5,-18.56,4.14,7,0.4
COc1cc(C(O)c2nc3ccccc3s2)cc(OC)c1OC (stereo not drawn),9.75,-15.16,6.66,12.12,9.5,-12.06
CCCn1cnc2c(Sc3c([N+](=O)[O-])ncn3C)nc(N)nc21,-2.1,-3.75,6.82,9.05,1.1,-2.37
COc1cccc(-c2nnc(N)o2)c1,11.58,-10.93,4.71,8.97,1.68,-2.41
Clc1[nH]cnc2nccc1-2,1.4,-14.17,0.3,29.26,1.22,-2.5
CCOc1ccc(NC(=O)C2CCCN(C)C2)cc1 (stereo not drawn),8.6,6.87,-2.25,20.11,9.11,-4.92
O=C(O)c1ccccc1-n1c2ccccc2c2ccccc21,10.38,6.58,7.31,10.24,4.15,-5.74
Nc1cc2c3c(cccc3c1)C(=O)N(CCN1CCCC1)C2=O,23.19,9.76,2.48,19.29,-1.62,-3.61
O=Cc1c[nH]c2ncccc12,3.78,-8.67,4.47,13.98,4.83,-7.37
CCCN(CCC)c1ccc(/C=C/c2ccc3cc(OCC)ccc3n2)cc1,6.79,8.69,-3.61,28.88,-0.13,-5.04
COC1OC(O)C(NC(=O)C(F)(F)F)CC1O (stereo not drawn),15.69,9.13,5.88,16.01,3.69,-8.11
CC(=O)Nc1cc(NC(C)=O)ncn1,12.16,-10.63,12.12,16.66,3.12,-1.27
CCCn1cnc2c(S)nc(N)nc21,0.53,-16.82,10,2.88,-1.47,-9.79
Cc1ccc([N+](=O)[O-])cc1NC(=O)Nc1ccc(S(N)(=O)=O)cc1,2.59,7.91,0,0.38,-0.57,-7.76
